Screening results as filed in PubChem.
Sampled rows, rich in hits. Any-hit rate of the full collection: about 9.9%.
Tau fibril FP: tau fibrillization inhibition (FP) | P10636 | K18 P301L tau heparin fibrillization, Alexa594 FP, 6 h | Potency, µM (highest dose often 57.7 µM), without a hit: at the highest dose activity, negative = inhibition, actives largely listed as inhibitors | 0.39% of 280,000 active | AID 1468; note: nearly all actives have a fitted effect of over 55% in size
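K18 P301L tau (15 uM unlabeled/0.24 uM Alexa 594-labeled, final) + compound + heparin 20 uM final; 100 mM NaOAc pH 7; 6 hr 37 C; ThT 30 uM final added, 1 hr RT; FP ex 555/em 632 nm.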
JMJD2E inh: blocks human JMJD2E demethylase activity. B2RXH2. JMJD2E catalytic domain, FDH-coupled NADH fluorescence (FDH is formaldehyde dehydrogenase). Potency, µM (titrated, usually from 57.1 µM), inactives show at the top dose activity change, negative = inhibition, usual class: inhibitors. 1.6% of 230,000 active. AID 2147; active = well fitted inhibition curve with a large enough effect, not every such curve was filed as active; inconclusive = small, poorly fitted or top-dose-only effect, or another doubt; inactive = no such curve, though single readings can be large or run the other way;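 note: 0% = wells with enzyme and -100% = buffer wells without enzyme; nearly all actives have a fitted effect of over 50% in size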
Tau fibril ThT: blocks human tau fibril formation measured by thioflavin T; recombinant tau K18 P301L, heparin-induced fibrillization, ThT fluorescence; Potency, µM (titrated, usually from 57.4 µM), for inactives: at the top dose activity, negative = inhibition, actives largely listed as inhibitors; 2.1% of 270,000 active; AID 1460; note: nearly all actives have a fitted effect of over 55% in size
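ThT emission at 510 nm, taken 1 hr after adding 30 uM dye, quantifies aggregates formed when 20 uM heparin acts on human tau K18 P301L for 6 hr at 37 C.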
Tau fluor cs: counter-screen for tau fibril formation inhibitors. tau K18 P301L (four-repeat tau fragment) Alexa594 fluorescence, heparin fibrillization. Potency, µM (titrated, usually from 57.7 µM), for inactives: at the top dose activity change, negative = decrease. 0.93% of 280,000 active; note: nearly all actives have a fitted effect of over 55% in size
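Human K18 P301L tau (15 uM unlabeled plus 0.24 uM Alexa 594-labeled, final) in 100 mM sodium acetate pH 7 was mixed with compound and 20 uM heparin and incubated 6 hr at 37 C.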
ALDH1A1 inh: ALDH1A1 (human) enzyme inhibition | P00352 | Purified ALDH1A1, NADH fluorescence, propionaldehyde substrate | Potency, µM (titrated, usually from 75.3 µM), for the others: at the highest dose activity, negative = inhibition, hits mostly inhibitors | 7.3% of 220,000 active | AID 1030; active = well fitted inhibition curve with a large enough effect, not every such curve was filed as active; inconclusive = small, poorly fitted or top-dose-only effect, or another doubt; inactive = no such curve, though single readings can be large or run the other way;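 note: plate controls were no enzyme wells and a reference inhibitor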
Target sequence (P00352 whole entry, looked up): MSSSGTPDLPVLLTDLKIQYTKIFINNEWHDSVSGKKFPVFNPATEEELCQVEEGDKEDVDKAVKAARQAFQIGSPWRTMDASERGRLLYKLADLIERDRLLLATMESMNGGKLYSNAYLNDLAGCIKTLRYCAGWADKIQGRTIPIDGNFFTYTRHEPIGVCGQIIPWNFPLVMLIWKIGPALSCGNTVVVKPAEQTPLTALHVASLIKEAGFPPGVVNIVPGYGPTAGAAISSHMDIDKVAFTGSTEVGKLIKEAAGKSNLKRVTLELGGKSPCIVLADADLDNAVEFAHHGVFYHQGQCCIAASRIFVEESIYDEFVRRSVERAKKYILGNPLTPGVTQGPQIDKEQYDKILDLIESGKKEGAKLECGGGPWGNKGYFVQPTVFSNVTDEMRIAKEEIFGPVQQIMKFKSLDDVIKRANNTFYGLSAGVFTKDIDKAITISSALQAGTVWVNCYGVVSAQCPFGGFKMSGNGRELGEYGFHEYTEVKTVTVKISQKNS
HPGD inh: HPGD (human) dehydrogenase inhibition; purified HPGD, NADH fluorescence kinetic, PGE2 substrate; AID 894; Potency, µM, for the others: top-dose activity change, negative = inhibition, hits mostly inhibitors; P15428; 4.3% of 150,000 active; active = well fitted inhibition curve with a large enough effect, not every such curve was filed as active; inconclusive = small, poorly fitted or top-dose-only effect, or another doubt; inactive = no such curve, though single readings can be large or run the other way
Target sequence (P15428 whole entry, looked up): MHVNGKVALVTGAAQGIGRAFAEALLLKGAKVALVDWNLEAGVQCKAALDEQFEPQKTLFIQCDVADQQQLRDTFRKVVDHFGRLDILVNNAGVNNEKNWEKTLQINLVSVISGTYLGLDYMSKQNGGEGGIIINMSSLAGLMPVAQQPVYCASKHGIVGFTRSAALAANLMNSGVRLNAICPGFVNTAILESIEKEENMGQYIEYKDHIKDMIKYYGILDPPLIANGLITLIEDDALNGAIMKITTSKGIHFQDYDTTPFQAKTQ
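NADH formation kinetics: reaction with 30 uM PGE2 and 1 mM NAD+ (final), 20 nM enzyme, Tris-HCl pH 8 with Tween 20, after 15 min compound preincubation at room temperature. Fluorescence change, last versus first of five reads.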
The depositor's hits bear a star; ? = inconclusive; . = no result given; [ ] = another dose, or the depositor's remark. Unless noted, calls come from the whole dose curve; as a rule, active = well fitted curve in the direction sought with a large enough effect; inconclusive = small, poorly fitted or top-dose-only effect, or another doubt; inactive = no such curve, though single readings can be large; an effect the other way counts as inactive or inconclusive. Unless noted, % is set by controls: 0 for no effect and ±100 for the full control effect; potency is the fitted concentration of half-maximal effect.

SMILES | Tau fibril FP | JMJD2E inh | Tau fibril ThT | Tau fluor cs | ALDH1A1 inh | HPGD inh
O=C(NNC(=S)Nc1ccc(F)cc1)C1CC1c1ccc(Cl)cc1 (stereo unspecified) | 4.3% | -4.2% | ? | -1.4% | 0.6% | 15.8µM*
C/C(CC(=O)Nc1ccc(F)cc1)=N\NC(=O)COc1ccccc1 | 8.1% | 10.6% | -4.4% | 2.8% | ? | -3.2%
Cc1ccsc1C(=O)Nc1ccc2c(c1)OCCO2 | 3.5% | -5.2% | -6.3% | -4.3% | 0.1% | 31.6µM*
C=CCn1c(SCC(N)=O)nnc1-c1cccc(Br)c1 | -3.8% | 14.9% | -6.6% | -2.4% | 11.9% | -2.9%
O=C(NC1CCCCCC1)C(=S)NCCc1ccccc1 | -4.5% | -7.3% | -8.7% | -2.5% | 11.2µM* | .
Cc1ccc(C)c(NC(=O)CCN2C(=O)c3ccccc3Sc3ncccc32)c1 | -0.5% | . | -6.7% | -7.9% | . | .
Clc1ccc(-c2nnc(-c3ccco3)nc2N2CCCCC2)cc1 | -0.1% | -17.0% | ? | -4.8% | 2.24µM* | ?
COc1ccc(C(=O)CC2(O)C(=O)N(Cc3cccc(C(F)(F)F)c3)c3ccccc32)cc1 (stereo unspecified) | -5.0% | . | -15.8% | ? | . | .
Cc1ccccc1OCC(=O)N(Cc1ccc(N(C)C)cc1)C1CCS(=O)(=O)C1 (stereo unspecified) | 2.7% | -1.1% | -4.9% | -5.2% | 11.2µM* | -3.1%
O=c1c(O[C@@H]2O[C@H](CO)[C@H](O)[C@H](O)[C@H]2O)c(-c2ccc(O)c(O)c2)oc2cc(O)cc(O)c12 | -2.5% | 1.78µM* | ? | -11.3% | . | .
Cc1ccc(C)c(OC(=O)c2cncc(Br)c2)c1 | -1.5% | 2.4% | -5.5% | -3.8% | -6.4% | -4.6%
O=C(C1CCN(S(=O)(=O)c2cccnc2)CC1)N1CCCCC1 | 5.5% | 3.5% | -9.1% | -1.1% | 6.8% | 20µM*
COc1ccc(CCNC(=O)CN2CCN(c3cccc(C(F)(F)F)c3)CC2)cc1 | 3.4% | 5.2% | -15.1% | -13.6% | 3.1% | -9.0%
CC(NC(=O)Nc1ccc(O)cc1)(C(F)(F)F)C(F)(F)F | ? | ? | 22.4µM* | ? | -3.1% | -6.5%
Cc1ccc(CNc2ccc3c(c2)OCO3)c(C)c1 | ? | ? | 12.6µM* | ? | ? | -3.9%
COc1cccc(Cn2c(=O)cc(C)c3c(C)nn(C)c32)c1 | 1.7% | . | ? | -9.8% | . | .
O=C(O)CCc1ccc(-c2ccccc2)n1-c1cccc(Br)c1 | -2.3% | . | -24.0% | -14.2% | . | .
Cc1ccc(-c2ccc(/C=N/N3C(=O)C4C5C=CC(C6CC56)C4C3=O)o2)c([N+](=O)[O-])c1 (stereo unspecified) | 4.0% | -4.8% | ? | ? | ? | 12.6µM*
COc1ccc(/C=N/Nc2nc(=O)[nH]nc2C)cc1[N+](=O)[O-] | -3.6% | -2.9% | ? | -8.1% | ? | -12.0%
N#CCCCS(=O)(=O)c1nc2ccccc2s1 | 2.0% | 6.8% | -10.0% | -6.3% | -6.4% | -20.8%
O=C(Nc1cnn(Cc2ccc(Cl)c(Cl)c2)c1)c1nc2ncccn2n1 | -6.7% | 3.8% | -7.3% | -22.3% | -2.7% | 20µM*
Cn1c(=O)c2c(nc(CN3CCN(C(=O)c4ccco4)CC3)n2Cc2ccccc2F)n(C)c1=O | 9.6% | -6.0% | -12.4% | -6.1% | 12.6µM* | -7.9%
CSc1nc(-c2ccc(Cl)cc2Cl)[nH]c(=O)c1C#N | -11.2% | 10.2% | 0.2% | -4.6% | 15.0% | 2.51µM*
Cc1cccc(CNC(=O)CN2CC(C)Sc3ccccc32)c1 (stereo unspecified) | 5.7% | . | -0.3% | -15.9% | . | .
COc1ccc(/C=N/NC(=O)c2cccnc2)cc1CN1CCCc2ccccc21 | 8.3% | -22.1% | ? | 12.6µM*[quencher] | -9.6% | .
SMILES | Tau fibril FP | JMJD2E inh | Tau fibril ThT | Tau fluor cs | ALDH1A1 inh | HPGD inh
CC1=NN(c2ccccc2)C(=O)/C1=C/c1ccc[nH]1 | -2.0% | 1.0% | 12.6µM* | -20.3% | -2.6% | -5.1%
COc1ccc(NS(=O)(=O)c2ccc(-n3nnc4ccccc43)c([N+](=O)[O-])c2)cc1 | ? | -4.5% | -15.4% | ? | ? | -23.9%
O=C(N/N=C\c1ccc(O)c([N+](=O)[O-])c1)C1COc2ccccc2O1 (stereo unspecified) | ? | -21.7% | 10µM* | -12.4% | . | .
Cc1ccc(-n2c(C3CC3c3ccc(Cl)cc3)n[nH]c2=S)cc1 (stereo unspecified) | 6.2% | 1.3% | ? | -20.5% | 7.4% | 8.91µM*
CC(=O)c1c(N2CCN(c3cccc(Cl)c3)CC2)nc(=S)n(-c2ccccc2)c1C | -1.9% | 5.1% | -17.5% | -11.8% | -3.0% | 2.9%
Cc1ccc(NC(c2ccc(Cl)cc2)c2nnc(-c3cccc(F)c3)o2)cc1C (stereo unspecified) | 7.3% | . | -14.2% | -27.7% | . | .
COc1ccc2nc(-c3ccco3)c(-c3ccco3)nc2c1 | ? | ? | 4.47µM* | 7.94µM*[quencher] | ? | ?
Oc1ccc(Cl)cc1-c1cc(-c2ccccc2Cl)[nH]n1 | -17.8% | -11.9% | -12.2% | ? | 2.6% | 7.94µM*
COc1ccc(COCC(O)CN(Cc2ccccc2)C(C)C)cc1OC (stereo unspecified) | 1.8% | 3.6% | -1.8% | 3.5% | ? | .
COc1ccccc1N1CCN(S(=O)(=O)c2c(C)sc3ncn(CC(=O)Nc4ccccc4F)c(=O)c23)CC1 | -4.7% | . | 0.2% | -18.6% | . | .
O=C(O)Cc1ccc(C(=O)c2cccs2)s1 | 0.3% | 5.1% | -13.2% | -8.1% | 10µM* | 12.6µM*
CN1CCN(C(=S)NC(=O)c2ccc(C(C)(C)C)cc2)CC1 | 6.7% | 5.6% | 4.0% | -1.0% | 4.6% | -16.6%
Cc1ccc(CNC(=O)C(=O)NCC(c2ccco2)S(=O)(=O)c2ccccc2)cc1 (stereo unspecified) | -3.8% | . | 6.5% | 1.0% | . | .
COc1ccccc1CN1CCCC2(CCN(C(=O)c3cccc(F)c3)CC2)C1 | . | . | . | . | 7.5% | -3.7%
NC(=O)C1=C[C@@H](c2ccc(C(F)(F)F)cc2)C[C@@H](OCCCCO)O1 | -10.5% | ? | -15.6% | -1.5% | -7.2% | .
CC[n+]1c(/C=C(\C)Nc2ccccc2)sc2ccccc21 | 3.8% | -9.0% | ? | -2.8% | -6.8% | -18.7%
COC(=O)c1cccc(Nc2nn3c(=O)c4cc5c(cc4nc3s2)OCO5)c1 | -6.0% | . | ? | -15.4% | . | .
Oc1ccccc1CNc1ccc2c(c1)OCCO2 | -2.5% | -2.4% | ? | ? | -7.2% | .
Cc1ccc(N(CC(=O)NCC2CCCO2)C(=O)Cn2nnc(-c3cccs3)n2)cc1 (stereo unspecified) | 14.6% | -2.4% | ? | 13.1%[2.34 µM] | -3.0% | .
Cc1nnc(SCC(=O)Nc2ccc(N3CCOCC3)cc2)n1-c1ccccc1 | -1.9% | -7.3% | -12.4% | -11.0% | -5.9% | 5.5%
